Results reported in the supplement of paper PMC10849652.
About 8,800 targets were measured; listed, in parts, are those with a hit and a random draw of the rest. About 0.5% of all pairs of compound and target were hits.

How the values were obtained:
Assay in all cases: log2 fold change, soluble protein after heating vs DMSO (PISA); higher = thermal stabilisation; K562 lysate, 10 uM; active = over 0.2 and 3.5 SD of the protein, either way, in both replicates (recomputed)
erlotinib = compound: C#Cc1cccc(Nc2ncnc3cc(OCCOC)c(OCCOC)cc23)c1 [erlotinib]
Method in brief: (§1)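 Log-two fold change in thermal stability relative to solvent controls is reported from duplicates. For each sample, crude K562 extract from dounce-homogenised pellets in PBS pH 7.4 with 1 mM MgCl2, at 1 mg/mL protein, was treated with 10 μM compound for 30 min. Aliquots heated for 3 min across 48°C-58°C were pooled, brought to 0.5% NP-40 at 4°C and cleared at 21,000xg for 90 min. The supernatant was quantified by TMTpro 16plex LC-MS/MS with channel sums equalised.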

[1] = compound: C/C(=N\NC(=O)C1=CC(=CC=C1)S(=O)(=O)N2CCOCC2)/C3=C(C=CC(=C3)Cl)O
Method in brief: as §1

[2] = compound: C1=CC(=CC=C1C2=NC3=C(N2)C=C(C=C3)C(=O)N)OC4=CC=C(C=C4)Cl
Method in brief: as §1

[3] = compound: C1=CC2=C(C=CC(=C2)/C=C\3/C(=O)NC(=NCC4=CC=CS4)S3)N=C1
Method in brief: as §1

[4] = compound: C1=CC2=NC=CN=C2C=C1/C=C/3\C(=O)NC(=O)S3
Method in brief: as §1

[5] = compound: C1=CC=C(C=C1)C2=NC(=C(N2)C3=CC=NC=C3)C4=CC(=C(C=C4)Cl)O
Method in brief: as §1

[6] = compound: C1=CC=C2C(=C1)C3=NNC4=CC=CC(=C43)C2=O
Method in brief: as §1

[7] = compound: C1CCN(C1)C(=O)NC2=CC=CC(=C2)NC3=NC=C(C(=N3)NCCC4=CN=CN4)Br
Method in brief: as §1

[8] = compound: C1CN(CCC1(CC2=CC=C(C=C2)Cl)N)C3=NC=NC4=C3C=CN4
Method in brief: as §1

IRAK-1-4 Inhibitor I = compound: C1COCCN1CCN2C3=CC=CC=C3N=C2NC(=O)C4=CC(=CC=C4)[N+](=O)[O-] [IRAK-1-4 Inhibitor I]
Method in brief: as §1

ibrutinib = compound: C=CC(=O)N1CCC[C@@H](n2nc(-c3ccc(Oc4ccccc4)cc3)c3c(N)ncnc32)C1 [ibrutinib]
Method in brief: as §1

[9] = compound: CC(=O)c1cnc2ccc(-c3cc(Cl)c(O)c(Cl)c3)nc2c1N[C@H]1CC[C@H](CN(C)C)CC1
Method in brief: as §1

ralimetinib = compound: CC(C)(C)Cn1c(N)nc2ccc(-c3[nH]c(C(C)(C)C)nc3-c3ccc(F)cc3)nc21 [ralimetinib]
Method in brief: as §1

[10] = compound: CC(C)(O)CC(=O)NCCn1ccc2ncnc(Nc3ccc(Oc4cccc(C(F)(F)F)c4)c(Cl)c3)c21
Method in brief: as §1

[11] = compound: CC(C)C1=C2N=C(C=C(N2N=C1)NCC3=CC=CC=C3)NCCCCCCN
Method in brief: as §1

[12] = compound: CC1=C(C(CC(=O)N1)C2=CC=C(C=C2)C(F)(F)F)C(=O)NC3=C(C=C4C(=C3)C=NN4)F
Method in brief: as §1

[13] = compound: CC1=C(C2=C(C=C1)C(=O)C3=CC=CC=C3N2CCCN)C
Method in brief: as §1

[14] = compound: CC1=C(C=C(C=C1)NC(=O)C2=CC(=CC=C2)C(C)(C)C#N)NC3=CC4=C(C=C3)N=CN(C4=O)C
Method in brief: as §1

[15] = compound: CC1=C(C=C(C=C1)NC(=O)C2=CC(=CC=C2)N(C)C)NC(=O)C3=CC=C(C=C3)O
Method in brief: as §1

[16] = compound: CC1=CC=C(C=C1)SC2=C3C=C(SC3=CN=C2)C(=O)N
Method in brief: as §1

Measured: log2 fold change

DCUN1D4 isoform 3 (UniProt Q92564)
Sequence of UniProt Q92564 (Q92564 whole entry, looked up): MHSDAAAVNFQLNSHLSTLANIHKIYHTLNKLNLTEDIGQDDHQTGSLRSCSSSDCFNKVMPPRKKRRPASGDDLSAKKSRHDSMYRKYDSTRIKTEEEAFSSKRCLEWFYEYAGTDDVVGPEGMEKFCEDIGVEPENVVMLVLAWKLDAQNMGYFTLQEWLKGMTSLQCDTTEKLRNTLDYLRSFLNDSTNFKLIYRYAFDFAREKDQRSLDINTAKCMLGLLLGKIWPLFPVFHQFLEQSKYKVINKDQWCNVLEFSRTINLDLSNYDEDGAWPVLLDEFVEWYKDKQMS
inactive: erlotinib -0.025 | [1] -0.118 | [2] 0.068 | [3] -0.127 | [4] -0.063 | [5] -0.026 | [6] -0.053 | [7] -0.09 | [8] -0.113 | IRAK-1-4 Inhibitor I 0.005 | ibrutinib 0.064 | [9] 0.078 | ralimetinib -0.033 | [10] -0.057 | [11] 0.018 | [12] -0.009 | [13] -0.078 | [14] -0.027 | [15] 0.029 | [16] -0.059

COG4 (UniProt Q9H9E3)
inactive: erlotinib 0.029 | [1] -0.015 | [2] -0.05 | [3] -0.015 | [4] -0.018 | [5] 0.008 | [6] -0.057 | [7] 0.011 | [8] 0.039 | IRAK-1-4 Inhibitor I 0.009 | ibrutinib 0.014 | [9] 0.005 | ralimetinib -0.007 | [10] -0.042 | [11] -0.029 | [12] 0 | [13] -0.001 | [14] -0.049 | [15] -0.033 | [16] 0

DCP1A (UniProt Q9NPI6)
inactive: erlotinib 0.038 | [1] 0.025 | [2] 0.03 | [3] 0.004 | [4] -0.03 | [5] 0.014 | [6] -0.033 | [7] 0.013 | [8] 0.012 | IRAK-1-4 Inhibitor I -0.045 | ibrutinib 0 | [9] -0.016 | ralimetinib 0.004 | [10] -0.042 | [11] 0.025 | [12] 0.013 | [13] -0.02 | [14] 0.046 | [15] 0.011 | [16] 0

DHRS1 (UniProt Q96LJ7)
Sequence of UniProt Q96LJ7 (Q96LJ7 whole entry, looked up): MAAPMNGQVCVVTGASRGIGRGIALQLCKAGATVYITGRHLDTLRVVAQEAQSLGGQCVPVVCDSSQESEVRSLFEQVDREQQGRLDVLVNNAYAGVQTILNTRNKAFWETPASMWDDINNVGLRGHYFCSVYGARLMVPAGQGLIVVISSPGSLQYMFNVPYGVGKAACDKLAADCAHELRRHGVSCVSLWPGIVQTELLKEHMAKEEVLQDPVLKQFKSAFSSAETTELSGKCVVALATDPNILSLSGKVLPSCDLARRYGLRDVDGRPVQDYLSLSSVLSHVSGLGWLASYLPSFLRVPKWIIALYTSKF
active: [1] 0.898 | [5] 0.654
inactive: erlotinib 0.024 | [2] -0.017 | [3] -0.008 | [4] -0.036 | [6] 0.05 | [7] -0.052 | [8] 0.105 | IRAK-1-4 Inhibitor I -0.051 | ibrutinib -0.057 | [9] -0.037 | ralimetinib 0.01 | [10] 0.089 | [11] 0.058 | [12] 0.024 | [13] -0.104 | [14] 0.001 | [15] -0.035 | [16] -0.001

DGCR8 (UniProt Q8WYQ5)
inactive: erlotinib 0.045 | [1] -0.026 | [2] 0.019 | [3] 0.023 | [4] -0.057 | [5] 0.002 | [6] -0.011 | [7] -0.019 | [8] 0 | IRAK-1-4 Inhibitor I -0.038 | ibrutinib 0.031 | [9] -0.049 | ralimetinib 0.014 | [10] -0.014 | [11] 0.015 | [12] 0.02 | [13] -0.018 | [14] -0.219 | [15] 0.071 | [16] -0.006

DARS (UniProt P14868)
Sequence of UniProt P14868 (P14868 whole entry, looked up): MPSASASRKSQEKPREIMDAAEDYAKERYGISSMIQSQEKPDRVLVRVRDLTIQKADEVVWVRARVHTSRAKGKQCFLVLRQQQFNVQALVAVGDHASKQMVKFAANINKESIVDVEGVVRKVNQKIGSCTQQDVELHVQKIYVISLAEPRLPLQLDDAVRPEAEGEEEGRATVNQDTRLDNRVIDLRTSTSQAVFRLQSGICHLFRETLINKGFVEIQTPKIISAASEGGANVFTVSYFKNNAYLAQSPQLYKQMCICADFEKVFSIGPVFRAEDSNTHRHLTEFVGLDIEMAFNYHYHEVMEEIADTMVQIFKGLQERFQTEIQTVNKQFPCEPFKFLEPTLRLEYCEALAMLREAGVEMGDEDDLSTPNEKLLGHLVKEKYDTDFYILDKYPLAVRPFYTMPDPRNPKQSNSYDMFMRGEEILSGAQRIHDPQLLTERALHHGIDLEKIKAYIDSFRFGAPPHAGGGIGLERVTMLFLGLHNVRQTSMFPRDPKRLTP
inactive: erlotinib 0.006 | [1] 0.037 | [2] -0.039 | [3] 0.027 | [4] 0.019 | [5] -0.004 | [6] -0.04 | [7] -0.012 | [8] -0.024 | IRAK-1-4 Inhibitor I -0.041 | ibrutinib 0.009 | [9] 0.021 | ralimetinib 0.049 | [10] 0.04 | [11] 0.001 | [12] -0.003 | [13] 0.027 | [14] -0.019 | [15] 0.026 | [16] 0.053

CHURC1 isoform 2 (UniProt Q8WUH1)
Sequence of UniProt Q8WUH1 (Q8WUH1 whole entry, looked up): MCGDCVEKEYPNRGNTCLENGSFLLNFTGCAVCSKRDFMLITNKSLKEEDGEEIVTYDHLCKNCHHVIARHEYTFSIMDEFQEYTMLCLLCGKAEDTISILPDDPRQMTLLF
inactive: erlotinib 0.05 | [1] -0.13 | [2] -0.021 | [3] -0.003 | [4] 0.015 | [5] 0.079 | [6] 0.002 | [7] -0.017 | [8] 0.058 | IRAK-1-4 Inhibitor I -0.002 | ibrutinib 0.055 | [9] 0.05 | ralimetinib 0.027 | [10] -0.077 | [11] 0.07 | [12] -0.065 | [13] 0.057 | [14] 0.085 | [15] -0.102 | [16] 0.004

CNOT4 isoform 6 (UniProt O95628)
Sequence of UniProt O95628 (O95628 whole entry, looked up): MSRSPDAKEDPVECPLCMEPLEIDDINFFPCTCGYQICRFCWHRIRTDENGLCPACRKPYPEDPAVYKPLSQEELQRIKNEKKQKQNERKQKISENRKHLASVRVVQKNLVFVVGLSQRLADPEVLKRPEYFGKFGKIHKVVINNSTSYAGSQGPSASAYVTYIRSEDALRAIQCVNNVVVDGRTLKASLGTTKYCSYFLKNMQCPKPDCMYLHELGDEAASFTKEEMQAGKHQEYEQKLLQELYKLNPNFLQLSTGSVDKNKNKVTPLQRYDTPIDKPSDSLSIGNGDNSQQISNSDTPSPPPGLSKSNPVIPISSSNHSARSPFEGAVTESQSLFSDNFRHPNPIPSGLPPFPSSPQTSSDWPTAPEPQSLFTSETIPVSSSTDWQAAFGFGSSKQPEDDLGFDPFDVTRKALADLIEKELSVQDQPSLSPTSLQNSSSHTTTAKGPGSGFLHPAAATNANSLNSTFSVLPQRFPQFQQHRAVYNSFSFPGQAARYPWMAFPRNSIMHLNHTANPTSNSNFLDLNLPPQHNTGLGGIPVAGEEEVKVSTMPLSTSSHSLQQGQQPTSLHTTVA
active: [14] -0.281
inactive: erlotinib -0.025 | [1] -0.016 | [2] 0.005 | [3] 0.017 | [4] 0.009 | [5] -0.035 | [6] 0.043 | [7] -0.032 | [8] -0.013 | IRAK-1-4 Inhibitor I 0.041 | ibrutinib -0.004 | [9] 0.021 | ralimetinib 0.033 | [10] -0.007 | [11] -0.003 | [12] 0.049 | [13] 0.037 | [15] -0.026 | [16] 0.012

DNAJC1 (UniProt Q96KC8)
inactive: erlotinib -0.018 | [1] -0.011 | [2] -0.159 | [3] -0.053 | [4] 0.032 | [5] -0.044 | [6] -0.039 | [7] -0.011 | [8] 0.017 | IRAK-1-4 Inhibitor I 0.013 | ibrutinib -0.018 | [9] 0.018 | ralimetinib -0.007 | [10] -0.048 | [11] -0.014 | [12] 0.019 | [13] 0.019 | [14] -0.009 | [15] 0.032 | [16] 0.011

DHRS11 (UniProt Q6UWP2)
Sequence of UniProt Q6UWP2 (Q6UWP2 whole entry, looked up): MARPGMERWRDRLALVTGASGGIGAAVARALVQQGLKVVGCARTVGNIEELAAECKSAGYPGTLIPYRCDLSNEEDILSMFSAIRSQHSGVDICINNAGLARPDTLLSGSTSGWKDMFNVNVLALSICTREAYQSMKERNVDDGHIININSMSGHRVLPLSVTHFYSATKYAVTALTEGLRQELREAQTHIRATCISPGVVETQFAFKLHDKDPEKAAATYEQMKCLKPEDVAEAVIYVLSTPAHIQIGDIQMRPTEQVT
inactive: erlotinib 0.054 | [1] -0.017 | [2] -0.004 | [3] 0.017 | [4] -0.006 | [5] -0.015 | [6] -0.008 | [7] -0.041 | [8] 0.042 | IRAK-1-4 Inhibitor I -0.02 | ibrutinib 0.028 | [9] -0.008 | ralimetinib 0.028 | [10] -0.014 | [11] 0.048 | [12] -0.005 | [13] -0.029 | [14] 0.007 | [15] 0.015 | [16] 0.03

CIB1 (UniProt Q99828)
Sequence of UniProt Q99828 (Q99828 whole entry, looked up): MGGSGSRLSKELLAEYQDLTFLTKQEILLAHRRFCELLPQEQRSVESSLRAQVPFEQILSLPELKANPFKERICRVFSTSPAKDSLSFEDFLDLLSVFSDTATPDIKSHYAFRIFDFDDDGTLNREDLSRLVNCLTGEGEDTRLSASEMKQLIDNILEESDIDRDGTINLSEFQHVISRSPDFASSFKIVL
inactive: erlotinib -0.039 | [1] 0.126 | [2] 0.013 | [3] 0.042 | [4] -0.227 | [5] 0.023 | [6] 0.02 | [7] 0.045 | [8] 0.073 | IRAK-1-4 Inhibitor I 0.026 | ibrutinib 0.096 | [9] -0.137 | ralimetinib 0.004 | [10] -0.056 | [11] -0.027 | [12] 0.007 | [13] -0.041 | [14] 0.042 | [15] -0.003 | [16] -0.066

CMSS1 (UniProt Q9BQ75)
Sequence of UniProt Q9BQ75 (Q9BQ75 whole entry, looked up): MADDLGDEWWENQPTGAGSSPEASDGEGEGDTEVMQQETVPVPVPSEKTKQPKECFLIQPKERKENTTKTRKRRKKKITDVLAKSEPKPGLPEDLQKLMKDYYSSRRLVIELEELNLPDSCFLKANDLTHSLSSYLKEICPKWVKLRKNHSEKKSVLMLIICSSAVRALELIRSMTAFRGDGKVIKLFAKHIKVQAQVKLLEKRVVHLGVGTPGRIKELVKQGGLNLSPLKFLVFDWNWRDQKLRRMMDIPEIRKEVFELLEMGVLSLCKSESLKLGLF
inactive: erlotinib -0.029 | [1] 0.018 | [2] -0.031 | [3] 0.011 | [4] -0.059 | [5] -0.004 | [6] 0.011 | [7] -0.011 | [8] 0.03 | IRAK-1-4 Inhibitor I -0.035 | ibrutinib -0.012 | [9] -0.016 | ralimetinib -0.002 | [10] -0.011 | [11] 0.047 | [12] -0.015 | [13] 0.027 | [14] -0.059 | [15] 0.019 | [16] -0.004

CSDE1 isoform 4 (UniProt O75534)
inactive: erlotinib -0.025 | [1] 0.009 | [2] -0.035 | [3] 0.001 | [4] -0.023 | [5] -0.021 | [6] -0.002 | [7] 0.016 | [8] -0.001 | IRAK-1-4 Inhibitor I -0.017 | ibrutinib -0.007 | [9] -0.003 | ralimetinib 0.017 | [10] 0.03 | [11] 0.003 | [12] -0.013 | [13] 0.004 | [14] -0.022 | [15] 0.012 | [16] 0.009

COL6A5 (UniProt A8TX70)
inactive: erlotinib 0.064 | [1] 0.161 | [2] 0.02 | [3] -0.062 | [4] -0.167 | [5] 0.027 | [6] 0.014 | [7] 0.014 | [8] -0.052 | IRAK-1-4 Inhibitor I 0.046 | ibrutinib 0.046 | [9] -0.023 | ralimetinib -0.083 | [10] -0.141 | [11] 0.018 | [12] 0.063 | [13] -0.038 | [14] 0.108 | [15] -0.011 | [16] -0.053

DENND4A isoform 2 (UniProt Q7Z401)
Sequence of UniProt Q7Z401 (Q7Z401 whole entry, looked up): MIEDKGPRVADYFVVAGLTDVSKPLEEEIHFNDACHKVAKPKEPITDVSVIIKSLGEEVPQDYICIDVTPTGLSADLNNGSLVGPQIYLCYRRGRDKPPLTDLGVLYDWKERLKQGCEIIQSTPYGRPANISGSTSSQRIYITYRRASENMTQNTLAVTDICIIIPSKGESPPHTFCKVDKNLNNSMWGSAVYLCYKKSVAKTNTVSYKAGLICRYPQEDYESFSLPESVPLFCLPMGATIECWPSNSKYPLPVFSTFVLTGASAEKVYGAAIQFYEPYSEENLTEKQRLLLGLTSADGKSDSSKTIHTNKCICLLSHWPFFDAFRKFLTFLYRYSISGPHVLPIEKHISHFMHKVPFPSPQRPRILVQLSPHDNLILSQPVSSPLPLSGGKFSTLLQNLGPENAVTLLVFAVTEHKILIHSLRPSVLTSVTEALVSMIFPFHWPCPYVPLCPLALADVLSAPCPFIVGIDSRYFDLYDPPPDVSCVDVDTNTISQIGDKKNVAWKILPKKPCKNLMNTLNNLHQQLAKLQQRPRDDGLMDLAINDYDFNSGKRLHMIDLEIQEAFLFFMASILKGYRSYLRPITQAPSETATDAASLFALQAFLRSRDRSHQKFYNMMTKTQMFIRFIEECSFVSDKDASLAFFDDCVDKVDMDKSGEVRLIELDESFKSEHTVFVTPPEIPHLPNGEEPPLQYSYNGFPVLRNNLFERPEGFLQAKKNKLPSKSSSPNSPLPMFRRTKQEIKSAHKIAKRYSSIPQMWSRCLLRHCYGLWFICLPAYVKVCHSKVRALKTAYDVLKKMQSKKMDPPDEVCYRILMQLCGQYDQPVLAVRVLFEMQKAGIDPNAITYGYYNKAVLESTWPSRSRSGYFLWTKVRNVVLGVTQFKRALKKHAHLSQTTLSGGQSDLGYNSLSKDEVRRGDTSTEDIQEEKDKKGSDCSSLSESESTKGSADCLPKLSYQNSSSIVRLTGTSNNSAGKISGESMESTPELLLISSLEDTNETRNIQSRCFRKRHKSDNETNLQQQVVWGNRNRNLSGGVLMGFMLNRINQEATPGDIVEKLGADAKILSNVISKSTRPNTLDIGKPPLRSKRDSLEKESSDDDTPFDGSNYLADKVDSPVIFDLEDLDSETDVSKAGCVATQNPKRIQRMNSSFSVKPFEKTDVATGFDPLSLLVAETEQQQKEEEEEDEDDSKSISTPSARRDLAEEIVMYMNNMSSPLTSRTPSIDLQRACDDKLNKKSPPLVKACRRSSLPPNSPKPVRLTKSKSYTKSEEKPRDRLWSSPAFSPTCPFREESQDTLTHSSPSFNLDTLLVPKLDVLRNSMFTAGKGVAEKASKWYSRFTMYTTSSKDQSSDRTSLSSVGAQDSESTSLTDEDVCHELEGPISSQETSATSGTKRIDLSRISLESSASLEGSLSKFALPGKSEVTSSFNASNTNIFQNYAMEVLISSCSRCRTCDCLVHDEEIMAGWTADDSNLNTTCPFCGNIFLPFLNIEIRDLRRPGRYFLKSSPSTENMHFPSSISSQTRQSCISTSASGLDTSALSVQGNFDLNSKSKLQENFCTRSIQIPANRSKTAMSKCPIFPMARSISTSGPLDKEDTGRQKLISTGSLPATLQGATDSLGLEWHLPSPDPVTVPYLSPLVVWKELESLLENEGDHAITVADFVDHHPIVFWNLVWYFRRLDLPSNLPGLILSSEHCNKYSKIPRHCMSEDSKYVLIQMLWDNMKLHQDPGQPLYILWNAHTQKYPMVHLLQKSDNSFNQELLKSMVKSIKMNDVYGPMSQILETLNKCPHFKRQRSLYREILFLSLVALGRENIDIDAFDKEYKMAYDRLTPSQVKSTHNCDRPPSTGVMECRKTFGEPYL
inactive: erlotinib 0.023 | [1] -0.021 | [2] -0.015 | [3] 0.007 | [4] -0.045 | [5] 0.002 | [6] -0.041 | [7] 0.002 | [8] 0.012 | IRAK-1-4 Inhibitor I 0.017 | ibrutinib 0 | [9] -0.089 | ralimetinib 0.018 | [10] -0.028 | [11] 0.017 | [12] 0.006 | [13] 0.026 | [14] 0.029 | [15] 0.023 | [16] -0.009

DDX39A (UniProt O00148)
Sequence of UniProt O00148 (O00148 whole entry, looked up): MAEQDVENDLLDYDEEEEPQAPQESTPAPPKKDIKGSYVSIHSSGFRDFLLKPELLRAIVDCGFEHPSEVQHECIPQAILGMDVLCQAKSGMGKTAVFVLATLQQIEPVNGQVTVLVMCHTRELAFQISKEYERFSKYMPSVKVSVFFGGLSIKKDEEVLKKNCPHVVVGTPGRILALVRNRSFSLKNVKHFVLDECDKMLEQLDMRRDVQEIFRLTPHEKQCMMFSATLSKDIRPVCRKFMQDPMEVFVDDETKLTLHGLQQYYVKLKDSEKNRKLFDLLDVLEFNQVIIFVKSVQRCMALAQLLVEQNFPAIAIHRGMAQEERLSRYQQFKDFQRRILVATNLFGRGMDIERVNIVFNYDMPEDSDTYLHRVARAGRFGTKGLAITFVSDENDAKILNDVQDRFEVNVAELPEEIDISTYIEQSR
inactive: erlotinib 0.023 | [1] -0.095 | [2] -0.045 | [3] -0.001 | [4] -0.003 | [5] 0.008 | [6] -0.026 | [7] -0.02 | [8] 0.009 | IRAK-1-4 Inhibitor I 0.014 | ibrutinib -0.005 | [9] 0.062 | ralimetinib -0.009 | [10] 0.029 | [11] 0.022 | [12] 0 | [13] 0.009 | [14] -0.032 | [15] -0.016 | [16] -0.004
